# Screening data deposited in PubChem by National Center for Advancing Translational Sciences (NCATS).
# FMDV antiviral – foot and mouth disease virus antiviral activity | FMDV antiviral cell-based qHTS | Potency, µM (titrated, usually from 57.9 µM), for the others: at the top dose activity change, negative = inhibition, actives largely listed as inhibitors | 1.2% of 410,000 active; calls by dose curve; tested in HEK293T cells; further: read-out not given here; potency means the concentration at half of the fitted maximal effect; nearly all actives have a fitted effect of over 45% in size
# LASV entry inh – blocks Lassa virus binding to or entry into cells. Potency, µM (titrated, usually from 37.9 µM), without a hit: at the highest dose activity change, negative = inhibition, most hits filed as inhibitors. 1.2% of 300,000 active. Lassa virus pseudotype entry inhibition, cell reporter. AID 540256; calls by dose curve; tested in HEK293 cells; further: potency means the concentration at half of the fitted maximal effect; nearly all actives have a fitted effect of over 50% in size
# HCV inh – HCV inhibition; Huh7.5.1 HCVcc-Cre infection, luciferase reporter, 44 h; Potency, µM (titrated, usually from 41.8 µM), inactives show at the top dose activity change, negative = inhibition, hits mostly inhibitors; 3.4% of 340,000 active; AID 651820; active means well fitted inhibition curve with a large enough effect; inconclusive means small, poorly fitted or top-dose-only effect, or another doubt; inactive means no such curve, though single readings can be large or run the other way; further: potency means the concentration at half of the fitted maximal effect
#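 Infectious HCV cell culture screen: compound-treated cells (1,000/well, pre-plated 4 h) are infected with HCVcc-Cre at roughly 0.5 moi and grown 44 h. Infection is quantified by luciferase signal after 15 min substrate incubation at room temperature.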
# HCMV inh – human cytomegalovirus inhibition | HFF cells, HCMV-luciferase reporter, 72 h; stronger effect = lower value | activity change, negative = inhibition, % at 57.5 µM | 4.5% of 410,000 active | AID 1259415; in the data active means activity change below about -60%; inconclusive means no clear call, values can overlap the other calls; inactive means above about -39%
#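 Screen run at 2 compound doses on HFFs infected with reporter HCMV, MOI 1 PFU/cell. Luciferase activity from cell lysates at 72 h post infection gave inhibition relative to buffer-only and Salinomycin wells.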
# Marburg entry inh – blocks Marburg virus binding to or entry into cells. Marburg virus pseudotyped entry inhibition, cell reporter. Potency, µM (top dose mostly 37.8 µM), for inactives: at the top dose activity change, negative = inhibition, usual class: inhibitors. 1.8% of 300,000 active. AID 540276; calls by dose curve; tested in HEK293 cells; further: potency means the concentration at half of the fitted maximal effect
# Active calls of the source: *; ? = inconclusive; nt = no result shown; ! = not confirmed by another sample; [ ] = dose if it differs, or a comment. Only some compounds are listed: those with a hit (about 7.9% of all), similar ones and a draw of the others. On the % scale 0 is the no-effect control and ±100 the full control effect.
SMILES,FMDV antiviral,LASV entry inh,HCV inh,HCMV inh,Marburg entry inh
CC(=O)Nc1ccc(S(=O)(=O)NC(CC(=O)NCCCN2CCOCC2)C(C)C)cc1 (configuration not stated),-11.7%,-3.9%,16.1%,11.6,5.2%[46.1 µM]
CC(=O)Nc1ccc(Nc2cc(C)nc3ccccc23)cc1,-12.5%,-17.4%[46.1 µM],8.5%,27.2,?
COc1ccc(OC)c(CN2CCC3(CCC(CNC(=O)c4ccco4)O3)CC2)c1 (configuration not stated),-7.6%,nt,nt,nt,nt
O=C(Nc1cccc(S(=O)(=O)N2CCCC2)c1)c1ccc2c(=O)n3c(nc2c1)CCCCC3,12.6µM*,20.6µM*,2.82µM*,-66.4*,?
COc1ccc(N/C=C2\CCc3ccccc3C2=O)cc1,25.1µM*,nt,-25.3%,-18.2,nt
C=CCn1c2ccccc2c2nnc(SCCCn3c(=O)[nH]c4ccccc43)nc21,?,?,10µM*,50.9,?
Nc1nc(Nc2ccccc2)nc(NC2CCCCC2)c1[N+](=O)[O-],-22.0%,?,10µM*,-78.6*,?
CCC(Cc1ccccc1)NC(=O)Cn1ncc2c3ccccc3n(Cc3ccccc3)c2c1=O (configuration not stated),0.0%,?,nt,-98.8*,1.9%[46.1 µM]
CCOc1ccc(Oc2nc(Nc3ccc(C)cc3)nc(N(C)C)n2)nn1,?,-7.7%,11.2µM*,-19.8,?
CC1(C)Cc2c(C#N)c(SCC(=O)c3ccccc3)nc(N3CCOCC3)c2CS1,-11.9%,17.8µM*,?,18.3,-28.8%
O=C(Nc1cc(Cl)ccc1O)c1snnc1-c1ccccc1,20µM*,?,17.8µM*,-99.8*,?
CCC/C(=C1/c2ccccc2C(=O)N1c1ccccc1)c1ccc2[nH]ccc2c1,0.0%,nt,?,53.1,nt
CCCc1ccc(OCC(=O)Nc2sc3c(c2C(=O)OC)CCCCC3)cc1,-13.1%,24.6%[46.1 µM],nt,0.2,nt
Cc1cc(C)c(C(=O)/C=C/c2ccc3c(c2)OCO3)c(=O)[nH]1,4.8%,-22.2%,?,-101.3*,-19.0%[46.1 µM]
COc1ccc(/C=C/C(=O)c2ccc(C)c([N+](=O)[O-])c2)cc1O,-26.3%,?,24.2%,24.0,?
COc1ccc(C(=O)N2CCC(n3nccc3NC(=O)C3CC3)CC2)cc1F,3.3%,nt,4.8%,-5.0,nt
CCOC(=O)c1[nH]c2ccccc2c1NC(=O)c1cc(OCC)c(OCC)c(OCC)c1,0.0%,-26.0%[46.1 µM],nt,10.6,-2.2%[46.1 µM]
Nc1nc(Cl)cc(N2CCCC2)n1,-10.1%,nt,20.8%,131.1,7.9%[46.1 µM]
CCc1ccccc1NC(=S)N(CCN(C)C)C(C)c1cccnc1 (configuration not stated),-1.9%,-16.3%,10.9%,78.1,26.9%[46.1 µM]
O=C(O)COc1ccc2c3c(c(=O)oc2c1)CCCC3,-6.5%,2.3%[46.1 µM],0.2%,-79.8*,0.5%[46.1 µM]
CCOC(=O)C1CCCN(C(=O)c2ccc3c(c2)sc2nc(-c4cccc(OC)c4)cn23)C1 (configuration not stated),31.6µM*,1.8%[46.1 µM],nt,nt,nt
COC(=O)c1c(C)nc2ccccc2c1C(=O)O,-12.8%,0.4%,16.5%,-8.2,-12.9%
Cc1cccc2c(N=O)c(O)n(CCc3ccccc3)c12,-11.2%,nt,-29.5%,-8.4,nt
O=C(Nc1nc2ccccc2[nH]1)c1ccc(Cl)cc1,-71.2%,2.51µM*,?,2.6,?
COc1ccccc1N(CC(=O)N1CCCCC1C)S(=O)(=O)c1ccc(Cl)cc1 (configuration not stated),82.7%,nt,nt,-15.3,nt
SMILES,FMDV antiviral,LASV entry inh,HCV inh,HCMV inh,Marburg entry inh
COc1ccc(/C=N\NC(=O)c2ccc(F)cc2)cc1COc1ccccc1C(N)=O,?,-19.6%,?,18.1,?
CC(C)OCc1cc(CN2CCN(c3cccc(C(F)(F)F)c3)CC2)c(O)c2ncccc12,-25.0%,?,nt,-98.4*,?
COc1ccc(-c2onc(C)c2-c2cscn2)c(O)c1,-17.0%,-24.6%,12.3%,6.7,8.4%[46.1 µM]
O=C(Nc1nc(-c2cc(Cl)sc2Cl)cs1)c1ccccc1,-14.5%,9.4%,11.2µM*,9.6,?
FC(F)(F)c1cccc(N2CCN(C(=S)NCC3CCCO3)CC2)c1 (configuration not stated),?,?,11.2µM*,-65.0*,?
Cc1ccsc1/C=N/NC(=O)C(O)c1ccccc1 (configuration not stated),0.0%,nt,7.1%,-35.2,nt
CCN(CC)c1nn2c(=O)c(C(=O)NCCc3ccc(C)cc3)cnc2s1,?,?,nt,-64.5*,nt
COc1ccc(Oc2ncc3nc(-c4ccc(F)cc4)c(=O)n(Cc4cccs4)c3n2)cc1,-4.0%,nt,nt,nt,nt
CN(C)S(=O)(=O)c1ccc2c(c1)N(CC(=O)NCc1ccccc1)C(=O)C1CCCCN21 (configuration not stated),21.1%,?,nt,9.2,nt
C/C(=N\NC(=O)Cn1c(C)nc2ccccc21)c1cccs1,?,-7.5%,?,-63.8*,-21.0%
CCOc1ccc(NC(=O)c2oc3ccccc3c2NC(=O)c2ccc(OC)cc2OC)cc1,-3.8%,-16.1%[46.1 µM],nt,-2.8,-0.6%[46.1 µM]
Cc1cccc(OCC(=O)Nc2ccc3c(c2)nc(CN2CCCCC2)n3C)c1,12.6µM*,?,?,?,?
Cc1ccc(S(=O)(=O)c2nc(S(=O)(=O)c3ccccc3)sc2NCCCOC(C)C)cc1,24.7%,-32.6%[46.1 µM],nt,-17.0,3.98µM*
COCCn1c(=O)c(-c2cc(F)cc(F)c2)nc2cnc(Nc3cccc(OC)c3)nc21,-8.2%,nt,nt,nt,nt
O=[N+]([O-])c1ccc2c(c1)oc1ccccc12,-13.1%,-5.3%,-3.4%,-93.3*,-16.5%
Cc1ccc(CN2CCC(CNC(=O)c3ccc(NC(=O)C4=CSCCO4)cc3)CC2)cc1,-0.2%,nt,12.6µM*,-33.7,nt
CN(C)S(=O)(=O)n1cc(/C=C(\NC(=O)c2ccccc2Cl)C(=O)NCCCn2ccnc2)c2ccccc21,23.2%,-23.7%[46.1 µM],-19.2%,-105.1*!,?
Cc1ccc(-c2cc3cccc[n+]3cc2-c2ccc(C)cc2)cc1,39.8µM*,6.51µM*,?,-97.6*,3.16µM*
COc1ccccc1NC(=O)Cn1nnc(C(=O)Nc2ccccc2Br)c1N,-14.8%,10.6%[46.1 µM],nt,2.4,nt
COCc1cc(CN2CCCC2)c(O)c2ncccc12,nt,?,2.82µM*,-95.2*,25.9µM*
COc1ccc(CCC(=O)NCc2ccc3c(c2)CCN3C(=O)c2ccc(Cl)cc2)cc1,0.0%,?,nt,11.5,nt
CCNc1nc(-c2sc(NC(=O)C(C)(C)C)nc2C)c(-n2cc(-c3ccccc3)nn2)s1,?,nt,nt,-70.4*,nt
Nc1nc2ccccc2n1CCOc1ccccc1Cl,?,-9.8%,?,-18.6,11.2µM*
O=C(c1cc(C(F)(F)F)cc(C(F)(F)F)c1)N1CCC2(CC1)CCN(c1ncccn1)CC2,-19.1%,nt,nt,nt,nt
O=C(Nc1ccc(F)cc1)N1CC(=O)N2[C@H](CO)[C@@H](c3ccc(Br)cc3)[C@H]2C1,nt,nt,nt,-0.9,nt
